The values below come from PubChem BioAssay.

Values without a mark were called inactive. How the calls were made is not given here. Numbered stars: 1 amine (or outer) side, 2 acyl side, 3 side chain; on linkers, the order of the positions; unused ones are H or OH. Bridge positions count the residues as written; N and C are the ends. Square brackets hold non-standard residues; d marks the D form. Peptide text beside a SMILES is read from it. * marks the point of attachment. ξ: configuration not given here. ΔAla(Z-3-ureido) = NC(=O)N/C=C(\N)C(=O)O; X2 = NC1=NC(O)CC(C(N[*:1])C(=O)[*:2])N1; ξβ3hOrn = NCCCC(N)CC(=O)*; Dap = NC[CH](N)C(=O)O

The nature of the assay: compounds altering viability of human ES cells (AID 493140).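 Further: cells exposed to compounds for four days before counting.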 To be noted: human embryonic stem cell survival screen; active compounds read high.
Take `CCO[C@@H]1O[C@H](C(COCc2ccccc2)OCc2ccccc2)[C@@H](OCc2ccccc2)C1O` (some centres not stated): the survival is 10.8. Then `O=C(O)CCC/C=C\C/C=C\C=C\[C@@H](O)C/C=C\CCCCCO`, with 89.3; and `CCNC1CC(N)C(OC2OC(CN)=CCC2N)C(O)C1OC1OCC(C)(O)C(NC)C1O` (configuration not stated), with 17.9; and `O=C(O)CCC[C@H](O)\C=C/C=C/C=C/[C@H](O)C/C=C\CCCCCO`, with 75.2. On to `O=[N+]([O-])c1ccc(Oc2ccc(Br)cc2)c(C(O)[P+](=O)O)c1` (configuration not stated), for which the survival was 83.4. Consider `C[C@@]1(O)CCOC(=O)C1`, for which the survival is 4.42. On to `CC/C=C\C/C=C\C/C=C\C/C=C\C=C\C(O)CCCC(=O)O` (configuration not stated), for which the survival was 128. For the compound `CCCCC/C=C\C/C=C\C=C\[C@@H](O)C/C=C\CCCC(=O)O`, the survival is 129. With `C[C@@H](O)CCC[C@H](O)/C=C/[C@H]1[C@H](O)CC(=O)[C@@H]1C/C=C\CCCC(=O)O` the figure was 111; with `C[N+](C)(CCCOc1ccccc1)c1ccccc1`, 5.92. With `C=CCN1/C(=C\CO)[C@@H]2C[C@@H]3[C@H]1CC[C@@]31c3ccccc3N3/C=C4\C5N(/C=C/2C31)c1ccccc1[C@@]51CC[C@@H]2[C@H]1C[C@H]4/C(=C/CO)N2CC=C` (some centres not stated) the figure was 26.5; with `CC/C=C\C[C@H](O)/C=C/C=C\C/C=C\C/C=C\CCCC(=O)O`, 122. For `C[C@@H](O)CCC[C@H](O)/C=C/[C@@H]1[C@@H](C/C=C\CCCC(=O)O)[C@@H](O)C[C@H]1O`, the survival was 102. For the compound `NCCCC(N)CC(=O)NC1CNC(=O)C(C2CC(O)N=C(N)N2)NC(=O)/C(=C/NC(N)=O)NC(=O)C(CO)NC(=O)C(CO)NC1=O` (stereo not drawn) (ξβ3hOrn-[Dap]SS[ΔAla(Z-3-ureido)][X2]; lactam 1-C; configuration not given here), the survival is 10.8. For the compound `CCCCC[C@H](O)/C=C/C=C/C/C=C\CCCC(=O)O`, the survival is 94.8. With `CC(C)c1cc(/C=C(\C#N)C(=O)NCCCc2ccccc2)cc(C(C)C)c1O` the figure was 124; with `CCCCC[C@H](O)/C=C/C=C\C/C=C\CCCCC(=O)O`, 67.2. For the compound `CCCCC/C=C\C[C@@H]1O[C@H]1C(O)/C=C\C/C=C\CCCC(=O)O` (some centres not stated), the survival was 86.8. Regarding `C=C(C)[C@@H]1CC[C@]2(CO)CC[C@]3(C)[C@H](CC[C@@H]4[C@@]5(C)CCC(O)C(C)(C)[C@@H]5CC[C@]43C)[C@@H]12` (some centres not stated), the survival was 7.33.

For `CCCCC/C=C\C[C@H](O)/C=C/C=C/C=C/[C@@H](O)CCCC(=O)O`, the survival is 96.2. In the case of `CC(C)NCC1CCc2cc(CO)c([N+](=O)[O-])cc2N1` (configuration not stated), the survival is 28.3. On to `CN(C)CCCO[C@H]1[C@@H](C(O)CO)OC2OC(C)(C)O[C@H]21` (some centres not stated), for which the survival was 7.5. For `CCCCC[C@H](O)/C=C/C=C/C=C/[C@@H](O)C/C=C\CCCC(=O)O`, the survival is 92.6. On to `CC/C=C\C/C=C\C/C=C\C/C=C\C/C=C\CCC(=O)O[C@H](COCCCCCCCCCCCCCCCC)COP(=O)([O-])OCC[N+](C)(C)C`, for which the survival was 83.1. `CCCCC/C=C\C[C@@H]1O[C@H]1/C=C/C(O)C/C=C\CCCC(=O)O` (some centres not stated): the survival was 93.9.

In the case of `CCCCC/C=C\C\C=C/C=C/C=C/[C@@H](O)[C@@H](O)CCCC(=O)O`, the survival is 116.

Turning to `CCCCC[C@H](O)/C=C/C=C\C/C=C\CCCCCCC(=O)O`, the survival is 102. On to `CCCCC/C=C\C/C=C\C/C=C\CCCCCCC(=O)O[C@H](COCCCCCCCCCCCCCCCC)COP(=O)([O-])OCC[N+](C)(C)C`, for which the survival is 71.5. For `CCCCCCCCCCCCC/C=C/[C@@H](O)[C@H](COP(=O)([O-])OCC[N+](C)(C)C)NC(=O)CCCCCCCCCCCCCCCCC`, the survival is 81.8. With `C=Cc1c(C)c2cc3nc(cc4[nH]c(cc5nc(cc1[nH]2)C(C)=C5CCC(=O)O)c(CCC(=O)OC)c4C)[C@@]1(C)C3=CC=C(C(=O)OC)C1C(=O)OC` (some centres not stated) (tested in a mixture with another compound) the figure was 12.9; with `CNC1C(O)C2O[C@H](OC3C(N)C[C@@H](N)C(O)[C@H]3O)C(N)C[C@H]2O[C@@H]1O[C@H]1OC(CO)[C@@H](N)[C@H](O)C1O` (some centres not stated), 10.6. Then `CCCCCCCC[C@@H](O)/C=C/C=C/C=C\[C@@H](O)CCCC(=O)O`, with 96.4.
